Assay outcomes as filed in PubChem.
Pf growth 48h: inhibits P. falciparum growth in the first generation, 48 h. P. falciparum luciferase growth in erythrocytes, 48 h. Potency, µM (doses to about 28.7 µM), without a hit: at the highest dose activity change, negative = inhibition, hits mostly inhibitors. actives 5.9% (n = 310,000)
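Luciferase-expressing parasites in RBCs, 2% Hct / 0.1% parasitemia final; RPMI 1640 + 0.5% Albumax; 37 C, 5% CO2, one generation; luminescence read-out, lower signal = inhibition.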
AMA1 RON2 block: disrupts binding of P. falciparum AMA1 to RON2 | actives 0.2% (n = 360,000) | Potency, µM (highest dose often 58.2 µM), for inactives: at the top dose activity change, negative = inhibition, most hits filed as inhibitors | AlphaScreen AMA1-biotinylated RON2 peptide binding;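 also: 0% = vehicle wells and -100% = peptide control; nearly all actives have a fitted effect of over 45% in size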
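AMA1 (3D7) with his tag at 25 nM final met compounds first, then biotinylated RON2 peptide at 25 nM; detection used donor plus acceptor beads, 10 µg/mL apiece, read by AlphaScreen after 30 min at room temperature.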
Pf growth 96h: P. falciparum growth inhibition at 96 hour, primary screen for plastid delayed-death inhibitors; AID 504834; actives 6.9% (n = 320,000); Potency, µM (titrated, usually from 28.7 µM), inactives show at the top dose activity change, negative = inhibition, usual class: inhibitors; P. falciparum luciferase reporter growth, 96 h
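Compounds incubated with erythrocytes infected by luciferase-expressing P. falciparum (2% hematocrit, 0.05% parasitemia final) for 96 hours, 37 C in 5% CO2. Growth inhibition scored as decreased luciferase luminescence.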
HCV inhibitor: blocks hepatitis C virus. Potency, µM (series often up to 41.8 µM), without a hit: at the highest dose activity change, negative = inhibition, hits mostly inhibitors. Huh7.5.1 HCVcc-Cre infection, luciferase reporter, 44 h. actives 3.4% (n = 340,000). AID 651820
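Whole-lifecycle infectious HCVcc-Cre system; cells 1,000/well, compound then virus (~0.5 moi) added 4 h after plating, 44 h culture. Luciferase read 15 sec following 15 min substrate incubation, room temp.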
Active calls of the source: *; ? = inconclusive; . = no result given; ! = not confirmed by another sample. Most compounds without a hit are left out; they make up all but 11% or so of the library. Calls follow the shape of the dose curve; as a rule, active = well fitted curve in the direction sought with a large enough effect; inconclusive = small, poorly fitted or top-dose-only effect, or another doubt; inactive = no such curve, though single readings can be large; an effect the other way counts as inactive or inconclusive. Unless noted, % is scaled to controls: 0 for no effect and ±100 for the full control effect; potency is read from the fitted curve at half-maximal effect.

SMILES | Pf growth 48h | AMA1 RON2 block | Pf growth 96h | HCV inhibitor
COC/C=C/C1=CC2=CC(=O)C(C)(OC(=O)c3cnc4ccccc4n3)C(=O)C2=CN1CCN1CCOCC1 (stereo unspecified) | ? | -11% | 9.3µM* | -1%
Clc1ccc(-n2c(SC/C=C/c3ccccc3)nnc2-c2cccnc2)cc1 | 12µM* | -28% | . | ?
c1ccc(CN2CCCC3(CCCN(Cc4nc(COc5ccccc5)no4)C3)C2)cc1 (stereo unspecified) | 12µM* | -3% | 40% | -1%
COc1ccc(OC)c(C(O)c2coc3ccc(O)c(CN4CCOCC4)c23)c1 (stereo unspecified) | 7.4µM* | -4% | 17% | ?
CCCCNC(=O)N1CCc2ccccc2C1 | 8% | -2% | -16% | 12%
O=C(Nc1cc(Oc2ccccc2)cc([N+](=O)[O-])c1)C12CC3CC(C1)CC(n1cnc(Cl)n1)(C3)C2 | ? | -20% | ? | 10µM*
CCC(C(=O)NCc1ccncc1)c1ccccc1 (stereo unspecified) | 21% | -4% | 10µM* | 12%
C/C(=N\Nc1nc(-c2ccccn2)nc2ccccc12)c1ccc(F)cc1 | ? | 73% | -33% | 4.5µM*
CCOc1ccc(/C=C/C(=O)OCC(=O)NCCc2ccc(OCC)c(OCC)c2)cc1OC | ? | ? | ? | 7.9µM*
CC(c1ccc(F)cc1)n1c(-c2cccs2)n[nH]c1=S (stereo unspecified) | -14% | 54% | 1% | 5%
COCCn1nnnc1C(C(C)C)N1CCOCC1 (stereo unspecified) | -1% | -1% | 8.3µM* | 5%
COc1ccc(NC(=O)c2ccncc2)cc1S(=O)(=O)N1CCCCC1 | . | 9% | . | .
CN(C(=O)CSc1nnc(NC2CCCCC2)s1)C1CCS(=O)(=O)C1 (stereo unspecified) | -11% | 1% | 0% | 7%
CCCSCCCNC(=O)c1cc2c(s1)CS(=O)(=O)C2 | -3% | 2% | 48% | 18%
Cc1cc(N2CCOCC2)ccc1/C=C1\NC(=O)N(CC(=O)Nc2ccc(F)cc2)C1=O | 58% | -2% | 2.9µM* | 3%
c1ccc(-c2nnc(CN3CCN(c4ccccc4)CC3)o2)cc1 | -4% | -9% | -25% | 5%
CCc1ccc(Nc2nnc(SCC(=O)Nc3ccc(C(=O)O)cc3)s2)cc1 | 4.7µM* | -10% | 196% | 20%
Cc1cc(OC(=O)c2ccco2)c2c3c(c(=O)oc2c1)CCCC3 | . | 23% | 3.7µM* | ?
C=C1c2cccc(O)c2C(=O)C2C(=O)[C@]3(O)C(=O)C(C(N)=O)C(=O)[C@@H](N(C)C)[C@@H]3[C@@H](O)[C@H]12 (stereo partly specified) | . | 0.89µM* | . | 1%
CCN(CC(=O)Nc1ccccc1OC)C(=O)COc1ccc2ccccc2c1 | 22% | 9% | 23% | 21%
O=C(Nc1ccc2[nH]c(=O)[nH]c2c1)c1ccc([N+](=O)[O-])o1 | ? | -3% | 12µM* | 10µM*
O=C1OCCN1C(=O)[C@H]1[C@H](c2ccc([N+](=O)[O-])cc2)C(c2ccc(F)cc2)=NN1c1ccccc1 | . | 0% | . | ?
Cc1oc(-c2ccccc2F)nc1CS(=O)(=O)CC(=O)NCCCN1CCN(C)CC1 | -3% | -6% | 10µM* | 1%
CS(=O)(=O)N1CCN(c2ccccc2NC(=O)c2ccc(Br)o2)CC1 | 12% | 21% | 37% | ?
O=C(NC(=S)Nc1ccccc1N1CCOCC1)c1ccc(-c2ccccc2F)o1 | 6% | 2% | 15µM* | -4%
SMILES | Pf growth 48h | AMA1 RON2 block | Pf growth 96h | HCV inhibitor
CNC(=S)NNC(=O)c1cc(-c2cccnc2)nc2ccccc12 | 5% | 94% | ? | -2%
Cc1cccnc1C(NC(=O)C1CCN(CCCOc2ccc(F)cc2)CC1)c1ccccc1 (stereo unspecified) | . | -3% | . | .
O=C(CSc1ccccc1)Nc1ccc2c(c1)OCO2 | 169% | -7% | -20% | 0%
C=CCOC(=O)C(C#N)c1nc2ccccc2nc1N1CCN(c2ccccc2OC)CC1 (stereo unspecified) | 5.9µM* | ? | 8.3µM* | -22%
COc1ccc(NC(=O)CC(C)C)c([N+](=O)[O-])c1 | 31% | -6% | 0% | 18%
Cc1ccccc1CN1CCN(S(=O)(=O)c2ccc(Cl)s2)CC1 | 13% | -14% | 13µM* | .
CCN=C1SCC(=O)N1c1ccc(OC)cc1 | 11% | -3% | . | 14%
COc1ccc(Cl)cc1NC(=O)CCn1cnc2ccccc2c1=O | -13% | 1% | 7% | 11µM*
Cc1cc([N+](=O)[O-])cc2c1NC(=O)C2(O)N1CCCCCC1 (stereo unspecified) | -1% | -2% | 10µM* | 1%
Clc1cccc(Cc2c(C3CCCCC3)nc3ccc(Cl)cn23)c1 | . | -13% | . | .
CCOc1ccsc1C(=O)O | -5% | -4% | 30% | 3.2µM*
O=C(Oc1ccc2ccccc2c1Cl)N1CCCCCC1 | 246% | 23% | 3.3µM* | -3%
COc1cccc(CN(C)C(=O)c2cccc(NC(=O)CC3SC(N4CCCCC4)=NC3=O)c2)c1OC (stereo unspecified) | 10µM* | -13% | 9.3µM* | -15%
CCOc1ccc(CCNC(=O)CN2C(=O)NC3(CCCC3)C2=O)cc1OCC | 9% | -12% | 17% | -3%
c1ccc(-n2cc(CN3CCC(N4CCOCC4)CC3)c(-c3ccc4c(c3)OCO4)n2)cc1 | ? | 6% | ? | -12%
O=C(Cc1cccc(NC(=O)C2CCN(C(=O)C3CCC3)CC2)c1)Nc1cccc(C(=O)N2CCCC2)c1 | ? | 9% | ? | -22%
CCOC(=O)C1=NOC2(C1)C(=O)Nc1ccc(OC)cc12 (stereo unspecified) | . | 0% | . | .
Cc1ccc(C)c(S(=O)(=O)NCc2ccc(C(=O)N3CCN(c4ccccc4)CC3)cc2)c1 | -13% | -29% | -31% | ?
CCOC(=O)C1(CCc2ccccc2)CCN(Cc2cccc3cnccc23)CC1 | ? | -20% | 7.4µM* | 10µM*
Clc1ccccc1CN1CCNCC1 | 21% | -3% | 8.3µM* | -14%
CNC(=O)Nc1ccc(C(=O)N/N=C\C23CC[C@@H](O)CC2(O)CC[C@@H]2[C@@H]3CCC3(C)C(C4=CC(=O)OC4)CCC23O)cc1 (stereo partly specified) | -12% | 69% | -16% | 6%
CCSc1ccc2cc(OC)ccc2[n+]1CC | 0.74µM* | 0% | ? | -13%
Cc1cc(OCC(=O)OCC(=O)N2CCc3ccccc3C2)ccc1Cl | 8% | 7% | 1% | 17%
CCCCOC(=O)C1[C@H]2C(=O)N(Cc3cccs3)C[C@]23C=C[C@H]1O3 (stereo partly specified) | . | -2% | 5.2µM* | -29%
S=c1sscc1-c1ccccc1 | . | 20µM* | . | -5%
CCN(C(=O)CSc1ncccn1)c1cccc2ccccc12 | . | 14% | . | -5%
O=C(CN1CCN(c2nc(-c3ccccc3)cs2)CC1)NNC(=O)c1ccco1 | 6% | 22% | ? | 25%
